# Sfp PPTase inh = qHTS Assay for Inhibitors of Bacillus subtilis Sfp phosphopantetheinyl transferase (PPTase). 4'-phosphopantetheinyl transferase ffp (Bacillus subtilis), Q9F4F7. Biochemical Sfp PPTase activity, qHTS. Potency, µM, inactives show largest response in the series, negative = inhibition, most hits filed as inhibitors. 310,000 compounds, 3.5% hits. AID 1490, 2009;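 also: the enzyme is Sfp with the accession as filed and its product quenches rhodamine fluorescence; 0% = enzyme reaction without inhibitor and -100% = no enzyme wells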
#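 Sfp 15 nM + cpd, 15 min RT; start w/ rhodamine-CoA 5 uM, BHQ-2-YbbR 12.5 uM (final); 50 mM Hepes pH 7.6, 10 mM MgCl2, 0.01% NP-40, 0.01% BSA; read 525/598 nm at 0 and 30 min.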
# HP1b binding inh = HTS for Inhibitors of HP1-beta Chromodomain Interactions with Methylated Histone Tails; Chromobox protein homolog 1 (Homo sapiens), P83916; AlphaScreen HP1-beta / biotin-H3K9me3 peptide binding; Potency, µM (series often up to 114 µM), inactives show top-dose activity change, negative = inhibition, most hits filed as inhibitors; 390,000 compounds, 0.56% hits; AID 540317, 2011; also: nearly all actives have a fitted effect of over 70% in size
#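 HP1-beta protein (50 nM final) preincubated 30 min at room temperature with biotinylated H3(1-18)K9me3 peptide (50 nM) in PBS pH 7.4, 0.01% Tween-20, then compound added for 30 min. AlphaScreen streptavidin donor/nickel chelate acceptor beads (10 ug/mL final), 30 min dark, luminescence read.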
# BAZ2B block = qHTS Assay for Inhibitors of BAZ2B | Bromodomain adjacent to zinc finger domain protein 2B (Homo sapiens), Q9UIF8 | AlphaScreen BAZ2B-H3K14Ac peptide displacement | Potency, µM (top dose mostly 114 µM), without a hit: top-dose activity change, negative = inhibition, most hits filed as inhibitors | 360,000 compounds, 4.4% hits; also: % is scaled to controls: 0 for no effect and ±100 for the full control effect; nearly all actives have a fitted effect of over 60% in size
#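 Protein-peptide AlphaScreen: BAZ2B 50 nM, b-H3K14Ac 50 nM, 1x PBS pH 7.4 + 0.01% Tween-20. Preincubation 30 min RT; cpd 30 min RT (top 110 uM); beads 20 min RT, light-protected.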
# G9a block = qHTS Assay for Inhibitors of Histone Lysine Methyltransferase G9a; Histone-lysine N-methyltransferase EHMT2 (Homo sapiens), Q96KQ7; G9a H3K9 monomethylation, AlphaScreen, 2 h; Potency, µM (doses to about 102 µM), without a hit: at the top dose activity, negative = inhibition, actives largely listed as inhibitors; 350,000 compounds, 8.8% hits; also: % is scaled to controls: 0 for no effect and ±100 for the full control effect; nearly all actives have a fitted effect of over 75% in size
#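 Quantitative HTS format: methyltransferase activity on a biotin-tagged H3K9 peptide is measured by AlphaScreen, using a rabbit anti-monomethyl-H3K9 antibody with streptavidin donor and anti-IgG acceptor beads. Final levels are 20 nM enzyme, 500 nM peptide, 20 uM SAM; 2 h RT.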
# JMJD2A Tudor = qHTS Assay for Inhibitors of JMJD2A-Tudor Domain; Lysine-specific demethylase 4A (Homo sapiens), O75164; AlphaScreen JMJD2A-Tudor / H3K4me3 peptide binding; Potency, µM (titrated, usually from 114 µM), for inactives: at the top dose activity change, negative = inhibition, usual class: inhibitors; 390,000 compounds, 4.4% hits; AID 504339, 2011; also: % is scaled to controls: 0 for no effect and ±100 for the full control effect; nearly all actives have a fitted effect of over 50% in size
# * marks the source's active call; other numbers are inactive results; ? = inconclusive; · = no result shown; [ ] = dose if it differs, or a comment. A selection: hits, their analogues and other compounds. The true share with any hit is near 12%. Calls follow the shape of the dose curve; as a rule, active = well fitted curve in the direction sought with a large enough effect; inconclusive = small, poorly fitted or top-dose-only effect, or another doubt; inactive = no such curve, though single readings can be large; an effect the other way counts as inactive or inconclusive. Potency is read from the fitted curve at half-maximal effect.
SMILES,Sfp PPTase inh,HP1b binding inh,BAZ2B block,G9a block,JMJD2A Tudor
Cc1ccc(C)c(Cn2cc(S(=O)(=O)c3ccc(Cl)cc3)c(=O)c3cc(F)ccc32)c1,·,32.2%,1.7%,7.3%[59 µM],3.0%
COC(=O)C1=C(C(=O)OC)[C@@H]2N(Cc3ccccc3)c3ccccc3[C@@]23C[C@@H](C(=O)OC)N(S(=O)(=O)c2c(C)noc2C)C3=N1,-3.8%,·,·,·,·
COc1ccc([C@H]2CC(=O)C=C(c3ccc(Cl)cc3C)C2)cc1,·,95.6%,11.1%,17.4%[2.33 µM],31.4%
COC(=O)C1CCN(C(=O)Cc2ccc(C)cc2)CC1,5.3%,14.2%,9.5%,-3.8%,-5.7%
COc1ccc(OCCCC(=O)NC(C)c2ccccc2)cc1 (centres undefined),-1.7%,-3.7%,-16.1%,1.4%[12.7 µM],-5.3%[11.4 µM]
COc1cc2nc(Nc3ccc(C)c(Cl)c3)nc(N)c2cc1OC,44.7µM*,-22.1%,?,50.1µM*,-34.5%
COC(=O)c1ccc(-n2c(C)cc(C(=O)CSc3cccc[n+]3[O-])c2C)cc1,11.5%,17.3%,-25.7%,50.1µM*,-24.2%
COc1ccc(-c2nc(CSCC(=O)N3CCC(C(N)=O)CC3)c(C)o2)cc1OC,-29.7%,33.6%,-8.4%,44.7µM*,-16.6%
O=C1C=C(NNC(=O)c2ccncc2)CC(c2ccccc2)C1 (centres undefined),18.3%,22.2%,-16.8%,17.3%,-23.9%
CCN(CC)S(=O)(=O)c1ccc(NC(=O)c2cc3ccc4cccnc4c3[nH]2)cc1,·,23.9%,1.6%[57.1 µM],-5.5%[59 µM],-10.0%
CC(=O)Nc1ccc(S(=O)(=O)N2CCN=C2SCc2ccccc2C)cc1,20.8%,7.4%,-15.4%,24.9%,-11.0%
CN1CCC(=NOc2ccc([N+](=O)[O-])cc2)CC1,2.8%,16.1%,96.2%,·,-15.0%
Cc1cc(C(=O)Nc2sc3c(c2C#N)CCCC3)no1,20µM*,-18.3%,9.9%,7.08µM*,-19.2%
O/N=C1\CCCc2c1nc(-c1ccccc1F)n2O,?,-2.4%,50.1µM*,22.4µM*,31.6µM*
CC(C)(C)c1ccc(OCCCNC2CCCC2)cc1,-4.7%,-35.7%,79.4µM*,11.2µM*,20µM*
CCOc1ncccc1C(=O)OCC(=O)Nc1cc(S(=O)(=O)N2CCOCC2)ccc1Cl,-4.7%,40.0%,-5.4%,12.3%,-11.2%
O=C(COc1ccccc1)Nc1nn[nH]n1,-1.2%,33.3%,79.4µM*,?,79.4µM*
COC(=O)c1ccc(C(=O)OC)c(NC(=O)CSc2cccc[n+]2[O-])c1,-103.4%,?,-3.2%,·,44.7µM*
COc1ccc(C(C(=O)NC2CCCC2)N(CCO)C(=O)Cn2nnc(-c3ccc(C)o3)n2)cc1 (centres undefined),8.3%,3.3%,5.7%,24.1%,-8.3%
CCCN1CCN(CCCNC(=O)c2ccc3c(c2)sc2nc(-c4ccc(OCC)cc4)cn23)CC1,·,-16.7%,28.2µM*,?,?
CN1C(=O)CC(n2c(CO)nc3ccccc32)C1=O (centres undefined),21.7%,42.7%,10.7%,?,7.2%
COc1ccccc1CNC(=O)CCc1ccccc1,18.3%,24.5%,-5.4%,19.0%[59 µM],-8.5%
O=C(NCC(=O)N1CCN(c2ccccc2O)CC1)c1ccc2c(c1)OCO2,6.3%,11.9%,0.6%,-4.2%,-15.8%
O=C(O)C1OC(Oc2c(-c3ccc(O)c(O)c3)oc3cc(O)cc(O)c3c2=O)C(O)C(O)C1O (centres undefined),-9.7%,?,35.5µM*,31.6µM*,31.6µM*
CCn1c2ccc(F)cc2c2nnc(NN)nc21,?,33.9%,?,50.1µM*,?
Cc1ccc(CNC(=O)C23CN(Cc4ccccc4)CC2C(c2cccc([N+](=O)[O-])c2)=NO3)cc1 (centres undefined),-8.9%,-2.7%,-4.7%,?,?
O=c1c(-c2ccccc2)nc2cnc(Oc3ccccc3)nc2n1C1CC1,14.7%,·,·,-8.3%[12.7 µM],·
O=[N+]([O-])c1cccc(-c2nc3ccc([N+](=O)[O-])cc3[nH]2)c1,9.2%,-2.5%,6.8%,79.4µM*,20µM*

# High-throughput results as filed in PubChem.
